Experimental findings from PubChem BioAssay (EPA / NIEHS) are described below.

Activity calls are given as the source filed them. The calls were made as follows: active = hit-call score of the fitted dose curve at least 0.9, where 1 is the maximum; inactive = score below 0.9.

What all share (conditions): mRNA level, 48 h; actives raise or lower the signal
Read-out in experiment [1]: Cytochrome P450 7A1 (Homo sapiens) (UniProt P22680)
As to the kind of experiment: LTEA_HepaRG_CYP7A1: Life Technologies and Expression Analysis (LTEA) Assay for Cytochrome P450 7A1 (CYP7A1) using HepaRG (AID 2283496). The method in brief: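 HepaRG cells plated 48 h, then switched to serum-free induction medium and exposed in duplicate for 48 h to 8-point half-log series from 100 uM in 0.5% DMSO. CYP7A1 mRNA by qRT-PCR (TaqMan), normalized to ACTB/GAPDH/POLR2A; bidirectional fit versus DMSO.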

Read-out in experiment [2]: Glutathione S-Transferase (GSTA2), GSTA2 (gene 2939)
The experiment is described as follows: LTEA_HepaRG_GSTA2: Life Technologies and Expression Analysis (LTEA) Assay for Glutathione S-Transferase (GSTA2) using HepaRG (AID 2283497). The procedure, abridged:
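Differentiated human HepaRG cells were exposed in duplicate for 48 h in serum-free induction medium, 8 points from 100 uM top in half-log steps, 0.5% DMSO. GSTA2 mRNA was measured by TaqMan qRT-PCR, normalized to ACTB, GAPDH and POLR2A; bidirectional fit versus DMSO.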

Read-out in experiment [3]: growth arrest and DNA damage 45 (GADD45G), GADD45G (gene 10912)
As to the kind of experiment: LTEA_HepaRG_GADD45G: Life Technologies and Expression Analysis (LTEA) Assay for growth arrest and DNA damage 45 (GADD45G) using HepaRG (AID 2283499). The method in brief:
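GADD45G transcript level by qRT-PCR (housekeeping-normalized: ACTB, GAPDH, POLR2A) after 48 h chemical treatment of a single HepaRG lot in serum-free induction medium; eight-point half-log series up to 100 uM in 0.5% DMSO, duplicates, up- or down-regulation scored.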

Read-out in experiment [4]: Glutamate-cysteine ligase regulatory (GCLM), GCLM (gene 2730)
The experiment is described as follows: LTEA_HepaRG_GCLM: Life Technologies and Expression Analysis (LTEA) Assay for Glutamate-cysteine ligase regulatory (GCLM) using HepaRG (AID 2283500). The procedure, abridged: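 Differentiated HepaRG cells exposed 48 h in serum-free induction medium to eight half-log concentrations up to 100 uM (0.5% DMSO). GCLM mRNA by TaqMan qRT-PCR, normalized to ACTB, GAPDH and POLR2A; bidirectional fit versus DMSO.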

Read-out in experiment [5]: Glutathione S-transferase M3 (GSTM3), GSTM3 (gene 2947)
As to the kind of experiment: LTEA_HepaRG_GSTM3: Life Technologies and Expression Analysis (LTEA) Assay for Glutathione S-transferase M3 (GSTM3) using HepaRG (AID 2283501). The method in brief: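 GSTM3 transcript levels came from Fluidigm TaqMan qRT-PCR normalized to three housekeeping genes, fitted in both directions against DMSO. HepaRG cultures received chemicals for 48 h in serum-free induction medium (0.5% DMSO), 8 half-log concentrations up to 100 uM, duplicate.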

Read-out in experiment [6]: Heat shock 70 kDa protein 1 (HSPA1A), gene 3303
The experiment is described as follows: LTEA_HepaRG_HSPA1A: Life Technologies and Expression Analysis (LTEA) Assay for Heat shock 70 kDa protein 1 (HSPA1A) using HepaRG (AID 2283502). The procedure, abridged: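 Human HepaRG cells in serum-free induction medium were exposed in duplicate for 48 h to 8 half-log concentrations, highest 100 uM, in 0.5% DMSO. HSPA1A mRNA read by TaqMan qRT-PCR, normalized to ACTB, GAPDH, POLR2A, fitted bidirectionally against DMSO.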

Read-out in experiment [7]: Hypoxia-inducible factor 1-alpha (Homo sapiens) (UniProt Q16665)
As to the kind of experiment: LTEA_HepaRG_HIF1A: Life Technologies and Expression Analysis (LTEA) Assay for Hypoxia-inducible factor 1 (HIF1A) Trancription factor using HepaRG (AID 2283503). The procedure, abridged:
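Differentiated HepaRG cells in serum-free induction medium exposed 48 h, in duplicate, to 8-point half-log series from 100 uM in 0.5% DMSO. HIF1A mRNA measured by TaqMan qRT-PCR, normalized to ACTB/GAPDH/POLR2A, fitted bidirectionally versus DMSO.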

Read-out in experiment [8]: 3-Hydroxy-3-Methylglutaryl-CoA Synthase 2 (HMGCS2), HMGCS2 (gene 3158)
The experiment is described as follows: LTEA_HepaRG_HMGCS2: Life Technologies and Expression Analysis (LTEA) Assay for 3-Hydroxy-3-Methylglutaryl-CoA Synthase 2 (HMGCS2) using HepaRG (AID 2283504). The procedure, abridged:
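Readout is HMGCS2 transcript by qRT-PCR, housekeeping-normalised (ACTB/GAPDH/POLR2A) and fitted bidirectionally against 0.5% DMSO. Differentiated HepaRG cells received chemicals 48 h, duplicate wells, eight half-log concentrations topping at 100 uM.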

Read-out in the next experiment: HGF (gene 3082)
The experiment is described as follows: LTEA_HepaRG_HGF: Life Technologies and Expression Analysis (LTEA) Assay for Hepatocyte Growth Facto (HGF) using HepaRG (AID 2283505). The method in brief:
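HGF transcript was quantified by TaqMan qRT-PCR against three housekeeping genes after 48 h treatment of HepaRG cells. Exposure ran in duplicate over eight half-log steps topping at 100 uM in 0.5% DMSO vehicle.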

Read-out in experiment [9]: Insulin Like Growth Factor 1 (IGF1), IGF1 (gene 3479)
As to the kind of experiment: LTEA_HepaRG_IGF1: Life Technologies and Expression Analysis (LTEA) Assay for Insulin Like Growth Factor 1 (IGF1) using HepaRG (AID 2283506). The method in brief:
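Differentiated HepaRG cells in serum-free induction medium, exposed 48 h in duplicate to 8 half-log concentrations up to 100 uM in 0.5% DMSO. IGF1 mRNA by Fluidigm qRT-PCR, normalised to ACTB, GAPDH and POLR2A.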

Read-out in experiment [10]: Intercellular Adhesion Molecule 1 (ICAM1), ICAM1 (gene 3383)
As to the kind of experiment: LTEA_HepaRG_ICAM1: Life Technologies and Expression Analysis (LTEA) Assay for Intercellular Adhesion Molecule 1 (ICAM1) using HepaRG (AID 2283507). The procedure, abridged:
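ICAM1 transcript levels measured by qRT-PCR, normalized to three housekeeping genes (ACTB, GAPDH, POLR2A), after 48 h chemical exposure of HepaRG cells. Duplicate eight-point half-log series from 100 uM in 0.5% DMSO; gain or loss fitted against vehicle.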

Read-out in experiment [11]: Insulin-like growth factor-binding protein 1 (IGFBP1), IGFBP1 (gene 3484)
The experiment is described as follows: LTEA_HepaRG_IGFBP1: Life Technologies and Expression Analysis (LTEA) Assay for Insulin-like growth factor-binding protein 1 (IGFBP1) using HepaRG (AID 2283508). The method in brief:
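Read-out is qRT-PCR transcript level normalized to three housekeeping genes, fitted in both directions against 0.5% DMSO. Differentiated HepaRG cells received eight half-log concentrations (top 100 uM) in duplicate for 48 h in serum-free induction medium.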

Read-out in experiment [12]: Interleukin 6 Receptor (IL6R), IL6R (gene 3570)
As to the kind of experiment: LTEA_HepaRG_IL6R: Life Technologies and Expression Analysis (LTEA) Assay for Interleukin 6 Receptor (IL6R) using HepaRG (AID 2283510). The procedure, abridged: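 Differentiated HepaRG cells, plated 48 h, then exposed in duplicate for 48 h in serum-free induction medium to 8 half-log concentrations (top 100 uM, 0.5% DMSO). IL6R mRNA measured by TaqMan qRT-PCR, normalized to ACTB/GAPDH/POLR2A; bidirectional fit vs DMSO.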

Read-out in experiment [13]: Potassium channel subfamily K member 1 (KCNK1), KCNK1 (gene 3775)
As to the kind of experiment: LTEA_HepaRG_KCNK1: Life Technologies and Expression Analysis (LTEA) Assay for Potassium channel subfamily K member 1 (KCNK1) using HepaRG (AID 2283511). The method in brief:
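Differentiated HepaRG cells, 48 h exposure in serum-free induction medium with 0.5% DMSO; 8 concentrations, half-log from 100 uM, duplicate. KCNK1 mRNA by qRT-PCR, normalized to ACTB, GAPDH, POLR2A; bidirectional fit vs DMSO.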

Read-out in experiment [14]: Keratin 19 (KRT19), KRT19 (gene 3880)
The experiment is described as follows: LTEA_HepaRG_KRT19: Life Technologies and Expression Analysis (LTEA) Assay for Keratin 19 (KRT19) using HepaRG (AID 2283512). The procedure, abridged:
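KRT19 transcript measured by TaqMan qRT-PCR, referenced to three housekeeping genes, after HepaRG cells received test chemicals for 48 h. Eight half-log concentrations, top 100 uM, 0.5% DMSO vehicle; increases and decreases both fitted.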

Read-out in experiment [15]: JUN Transcription Factor, JUN (gene 3725)
The experiment is described as follows: LTEA_HepaRG_JUN: Life Technologies and Expression Analysis (LTEA) Assay for JUN Transcription Factor using HepaRG (AID 2283513). The method in brief: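 HepaRG cells, 48 h post-plating, exposed 48 h in serum-free induction medium to 8-point half-log series (top 100 uM, 0.5% DMSO), duplicate; mRNA by qRT-PCR (TaqMan, Fluidigm), normalized to ACTB/GAPDH/POLR2A; bidirectional fit vs DMSO.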

Read-out in experiment [16]: Lipase C (LIPC), LIPC (gene 3990)
The experiment is described as follows: LTEA_HepaRG_LIPC: Life Technologies and Expression Analysis (LTEA) Assay for Lipase C (LIPC) using HepaRG (AID 2283514). The procedure, abridged: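 HepaRG cells, 48 h after plating, treated in duplicate for 48 h in serum-free induction medium over 8 half-log concentrations from 100 uM, 0.5% DMSO. LIPC mRNA by TaqMan qRT-PCR normalized to ACTB/GAPDH/POLR2A; bidirectional fit versus DMSO.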

Read-out in experiment [17]: Lipoprotein lipase (LPL), LPL (gene 4023)
The experiment is described as follows: LTEA_HepaRG_LPL: Life Technologies and Expression Analysis (LTEA) Assay for Lipoprotein lipase (LPL) using HepaRG (AID 2283515). The method in brief: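 Differentiated HepaRG cells, plated 48 h, then exposed 48 h in serum-free induction medium to 8 concentrations (top 100 uM, half-log steps) in 0.5% DMSO, duplicate. LPL mRNA measured by qRT-PCR, normalized to ACTB, GAPDH and POLR2A.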

Read-out in experiment [18]: Interleukin 6 (IL6), IL6 (gene 3569)
The experiment is described as follows: LTEA_HepaRG_IL6: Life Technologies and Expression Analysis (LTEA) Assay for Interleukin 6 (IL6) using HepaRG (AID 2283509). The procedure, abridged:
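HepaRG cells exposed in duplicate for 48 h to eight half-log concentrations, top 100 uM, in 0.5% DMSO serum-free induction medium. mRNA measured by qRT-PCR, normalized to ACTB, GAPDH and POLR2A. Bidirectional fit versus DMSO.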

Hypoxia-inducible factor 1-alpha (Homo sapiens), sequence (Q16665 whole entry, looked up): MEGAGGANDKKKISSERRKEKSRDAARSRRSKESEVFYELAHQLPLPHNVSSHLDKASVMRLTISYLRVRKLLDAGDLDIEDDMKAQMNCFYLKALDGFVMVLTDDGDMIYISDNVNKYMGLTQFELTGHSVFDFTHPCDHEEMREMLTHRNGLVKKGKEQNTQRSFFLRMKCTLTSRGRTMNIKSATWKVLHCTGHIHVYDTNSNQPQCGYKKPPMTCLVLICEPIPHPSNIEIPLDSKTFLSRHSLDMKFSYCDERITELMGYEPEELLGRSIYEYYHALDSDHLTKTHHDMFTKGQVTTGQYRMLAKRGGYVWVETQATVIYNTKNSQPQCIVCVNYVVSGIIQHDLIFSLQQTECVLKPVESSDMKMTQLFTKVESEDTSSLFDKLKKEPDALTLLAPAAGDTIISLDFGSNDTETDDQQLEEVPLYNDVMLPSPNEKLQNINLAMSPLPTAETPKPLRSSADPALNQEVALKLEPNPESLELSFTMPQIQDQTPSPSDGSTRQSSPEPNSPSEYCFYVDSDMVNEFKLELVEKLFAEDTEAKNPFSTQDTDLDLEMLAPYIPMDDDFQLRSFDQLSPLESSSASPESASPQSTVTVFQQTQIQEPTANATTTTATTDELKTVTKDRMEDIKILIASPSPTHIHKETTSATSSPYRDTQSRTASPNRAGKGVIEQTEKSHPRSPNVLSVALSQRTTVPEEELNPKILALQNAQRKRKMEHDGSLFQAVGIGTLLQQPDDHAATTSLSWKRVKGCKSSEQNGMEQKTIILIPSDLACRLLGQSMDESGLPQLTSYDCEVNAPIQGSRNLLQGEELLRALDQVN

In the case of `CCc1cccc(CC)c1N`, the outcome in experiment [1], in experiment [2], in experiment [3], in experiment [4], in experiment [5] and in experiment [6] was inactive. For the same compound, the compound was called inactive (in [7]; in experiment [8]; with HGF (gene 3082); in experiment [9]; in experiment [10]; in [11]). The result in [12], in experiment [13], in experiment [14], in experiment [15], in experiment [16] and in experiment [17] was inactive.
As for `NC(=O)N1c2ccccc2C=Cc2ccccc21`, the compound was classed as inactive in [1], in experiment [2], in experiment [3], in experiment [4], in experiment [6] and in [7]. Moreover, the compound was classed as inactive (in experiment [8]; with HGF (gene 3082); in [9]; in experiment [10]; in [11]; in experiment [12]). For the same compound, the compound was called inactive in [13], in [14], in experiment [15], in experiment [16] and in experiment [17].
On to `O=C(O)c1cccc(C[C@@H]2COc3ccc(OCc4nc5cc(F)ccc5s4)cc3[C@@H]2O)c1`, for which the concentration at half-maximal activity (AC50) (usually the concentration giving half of the maximal activity seen) in experiment [1] was 77.6 µM (active); in experiment [3] it was 79.5 µM (active); in experiment [6], 89.2 µM (active); in experiment [7], 81.3 µM (active); in experiment [8], 66.8 µM (active); with HGF (gene 3082), 50 µM (active). The AC50 in experiment [12] was 50 µM (active). Besides, the result in [2], in experiment [4], in experiment [9], in experiment [10], in [11] and in experiment [18] was inactive. For the same compound, the compound was classed as inactive in [13], in experiment [14], in experiment [15], in experiment [16] and in experiment [17].
